hcGAS inh: Primary biochemical luminescence assay for human cyclic GMP-AMP synthase inhibitors; inhibition, % at 12.5 µM; Q8N884; recombinant h-cGAS, ATP depletion, Kinase-Glo luminescence; 290,000 tested, 0.081% active;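 further: 0% = vehicle reaction and 100% = reaction without DNA for no activity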
Target sequence (Q8N884 whole entry, looked up): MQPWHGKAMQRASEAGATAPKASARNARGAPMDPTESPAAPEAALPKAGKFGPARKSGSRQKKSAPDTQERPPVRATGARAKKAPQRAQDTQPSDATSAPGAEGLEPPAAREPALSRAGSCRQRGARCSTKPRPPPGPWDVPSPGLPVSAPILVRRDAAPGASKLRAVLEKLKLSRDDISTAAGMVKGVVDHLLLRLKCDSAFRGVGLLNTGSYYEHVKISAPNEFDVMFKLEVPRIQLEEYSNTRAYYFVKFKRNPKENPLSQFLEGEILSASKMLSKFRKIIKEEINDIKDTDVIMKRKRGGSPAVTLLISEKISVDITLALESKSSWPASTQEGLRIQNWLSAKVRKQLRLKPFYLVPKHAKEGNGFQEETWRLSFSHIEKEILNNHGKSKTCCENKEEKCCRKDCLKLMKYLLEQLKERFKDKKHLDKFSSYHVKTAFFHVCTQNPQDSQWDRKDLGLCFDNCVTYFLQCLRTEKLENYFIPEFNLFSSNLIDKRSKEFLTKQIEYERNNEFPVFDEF
mcGAS lum: cyclic GMP-AMP synthase inhibitors, mouse, primary biochemical chemiluminescence; Q8C6L5; recombinant cGAS, Kinase-Glo ATP depletion luminescence; inhibition, % at 12.5 µM; 160,000 tested, 0.15% active;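 further: 0% = negative control wells and 100% = reference inhibitor with no enzyme activity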
NPYLR7 ag: agonists of mosquito NPYLR7 receptor, primary screen, cell-based, Aedes aegypti, calcium fluorescence, mosquito biting behavior. 270,000 tested, 0.15% active. HEK293T NPYLR7/Galpha15, GCaMP6s calcium fluorescence. Aedes aegypti neuropeptide Y-like receptor 7 (NPYLR7). activation, % at 10 µM; in the data active means activation above about 40%;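 further: 0% = vehicle and 100% = reference agonist at the receptor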
An asterisk follows results filed as active; / = no result shown; ! = not active in a repeat. Only some compounds are listed: those with a hit (about 0.3% of all), similar ones and a draw of the others. Unless noted, no stated cut-off is given here; in the data, active means inhibition above about 40%; inactive means the rest.

SMILES	hcGAS inh	mcGAS lum	NPYLR7 ag
Nc1nnc(-c2ccccc2)o1	-4.7	/	-5.0
CC(=O)Nc1cccc(C(C)NS(=O)(=O)N2CC(C)CC(C)C2)c1 (configuration not stated)	-15.0	/	-7.1
CCOC(=O)c1c(-c2ccccc2)csc1N=Cc1nc(-c2ccco2)oc1O	-7.8	-8.2	141.0*
Cc1cccc(N2C(=O)c3cccc4c(N)ccc(c34)C2=O)c1	4.1	-0.7	77.0
O=C1c2cccc3c(Nc4ccccc4)ccc(c23)C(=O)N1c1ccccc1	-4.6	-5.1	53.3*
O=C(/C=C/c1ccc(O)cc1)c1ccc(O)cc1O	-9.6	14.1	1.9
Cc1cc(C)nc(SCc2cc(=O)c(OC(=O)Cc3cccc4ccccc34)co2)n1	12.5	68.2*	-8.8
O=C1NC(=O)C(CC(=O)N2CCN(c3nccc(-c4cccc(C(F)(F)F)c4)n3)CC2)N1 (configuration not stated)	-7.9	-8.5	22.0
CC1=Cc2nc3ccccc3n2C2(C(F)(F)F)OC(c3ccncc3)=NN12 (configuration not stated)	-8.3	/	-5.0
CC(Cl)C(=O)Nc1nnc(SCc2cccc(Cl)c2F)s1 (configuration not stated)	-6.2	-2.8	22.4
CC1=NC2=C(C(=O)CCC2)C(c2ccccc2)C1C#N (configuration not stated)	-9.1	-7.5	6.0
Cc1ccc(C)c(C2C(C#N)C(=N)SC(=N)C2C#N)c1 (configuration not stated)	-3.1	/	119.7*
N#Cc1cccc(CNC(=O)C2=NN(c3ccccc3)C(C(N)=O)C2)c1 (configuration not stated)	0.8	/	0.3
N#CC(=CC1C(=O)N(c2c(Cl)cccc2Cl)c2ccccc21)C(N)=NCc1ccccc1 (configuration not stated)	-3.6	/	-10.8
Cc1cc(C)nc(SCc2cc(=O)c(OC(=O)Cc3cccs3)co2)n1	8.0	7.2	-22.1
O=c1oc2ccc3ccccc3c2cc1-c1nnc(-c2ccccc2)o1	46.4*	-2.0	-6.2
O=C(NCc1ccccn1)c1cc2c(ccc3ccccc32)oc1=O	-6.0	/	11.1
COc1cc(C=C(C#N)C(N)=O)cc(OC)c1O	8.8	/	24.2
O=C(c1ccccc1)c1ccc2c3c(cccc13)C(=O)N(c1ccccc1)C2=O	3.9	0.8	-15.3
CC1=NN(c2ccc(Cl)c(C(=O)O)c2)C(=O)/C1=C\c1ccc(Br)c([N+](=O)[O-])c1	7.4	50.3*	4.5
COc1ccc(/C=C/C(=O)c2cc(O)ccc2O)cc1	2.3	52.7*	-6.3
COc1ccc(-c2nnc(-c3cc4c(ccc5ccccc54)oc3=O)o2)cc1	2.8	-1.0	-3.7
C=CCn1c(SCC(=O)Nc2ccc(OC)cc2)nc2sc3c(c2c1=O)CCCC3	-5.2	-7.6	-4.8
Cc1cc(O)c(CN2CCN(CCO)CC2)c2c1C(=O)/C(=C/c1cc3ccccc3o1)O2	-3.7	-5.7	79.8*
CC(c1cccc(O)c1)N(C)Cc1nccn1CC(F)(F)F (configuration not stated)	-11.1	/	9.3
SMILES	hcGAS inh	mcGAS lum	NPYLR7 ag
CCOC(=O)c1ccc(Nc2nnc(-c3cc4c(ccc5ccccc54)oc3=O)s2)cc1	1.5	-1.8	-7.6
CCN(C(=O)c1sc(NC(=O)CCl)c(C#N)c1C)C1CCCCC1	-2.6	1.2	-7.0
Cc1ccnc(SCc2cc(=O)c(OC(=O)COc3ccccc3C)co2)n1	-1.5	-6.3	-7.4
CC(=O)Nc1ccc2c3c(cccc13)C(=O)N(c1ccccc1)C2=O	-6.2	-5.2	-0.5
CC(Cn1ccnc1)NC(=O)NCC(C)(C)c1ccccc1F (configuration not stated)	43.4*	/	0.0
O=[N+]([O-])c1ccc(-n2nc3ccc4nonc4c3n2)cc1	-3.8	-6.5	80.9*
O=C(NC1CC1)C1CCCN(C2CCN(C(=O)c3cccc4nccnc34)CC2)C1 (configuration not stated)	-4.5	/	20.7
O=C(O)c1cccnc1S(=O)(=O)C(F)(F)F	-8.2	/	9.8
O=C(NC1CCS(=O)(=O)C1)c1c[nH]c2ccc(Br)cc12 (configuration not stated)	-12.6	/	2.7
CC(C)NC[C@@H](O)c1ccc(O)c(O)c1	-8.4	-6.2	32.5
COc1ccc(Br)cc1C1C(C#N)C(=N)SC(=N)C1C#N (configuration not stated)	4.3	16.8	3.7
COC(=O)c1ccc(OCC(=O)Nc2c(C)nn(C)c2C)cc1	3.6	/	0.7
Cc1nn(C)c(C)c1C1CCCN1C(=O)c1ccc(C(N)=O)cn1 (configuration not stated)	-6.5	/	6.4
N#C/C(=C\c1ccc(O)c(O)c1)C(=O)NCCCc1ccccc1	9.3	0.7	120.1*
OCC1OC(Oc2ccccc2Cl)C(O)C(O)C1O (configuration not stated)	-3.7	-3.7	0.1
CC1N(C)c2ccc(C=Cc3cc[n+](C)cc3)cc2C1(C)C (configuration not stated)	-16.3	/	66.7*
Oc1oc(-c2ccccc2Br)nc1C=Nc1ccccc1	15.5	/	64.5*
CCN(Cc1ccco1)C(=O)/C=C/c1cn(C)c(=O)n(C)c1=O	-6.8	/	7.2
COc1cc(/C=C(\C#N)C(=O)c2ccc(O)c(O)c2)cc(I)c1O	12.6	27.9	191.0*
CN(Cc1ccc(Br)cc1)C(=O)CCl	-4.3	41.7*	0.5
O=C(CNCc1ccccc1)N1CC(=O)N(c2cccc(Cl)c2)C1	3.9	1.5	45.8*
CCOC(=O)c1nc2cc(C)c(C)cc2nc1N1CCN(C(=O)c2ccc([N+](=O)[O-])o2)CC1	-4.7	-3.6	9.3
Cc1cc(O)c(CN2CCN(CCO)CC2)c2c1C(=O)/C(=C/c1ccccc1)O2	-4.8	-5.9	16.0
O=C1c2ccccc2-c2nc3nonc3nc21	1.4	53.2*	-0.2
O=C(O)C1Nc2cc(Cl)cc(Cl)c2C2C=CCC12 (configuration not stated)	7.1	61.9*	1.5
SMILES	hcGAS inh	mcGAS lum	NPYLR7 ag
O=C1SC(Nc2ccc(I)cc2)C(=O)N1c1ccccc1 (configuration not stated)	-3.0	-2.2	63.4*
COc1cccc(-c2cc(C(=O)N3CCC(n4c(=O)[nH]c5ccccc54)CC3)nc3cc(C(C)(C)C)nn23)c1	-1.3	-5.0	17.0
O=C(Cn1cc(S(=O)(=O)N2CCCC2)ccc1=O)NNC(=O)c1cccs1	-0.6	/	3.0
CCOc1ccc(CC(=O)Oc2coc(CSc3nccc(C)n3)cc2=O)cc1	0.3	58.7*	-1.2
COc1ccc(S(=O)(=O)Oc2ccccc2CN(C(=O)Nc2ccccc2OC)C2CC2)cc1	-4.8	-8.8	1.6
O=C(NCCNC(=O)[C@H]1CCCN1C(=O)C(Cl)c1ccccc1)c1ccccc1 (some centres not stated)	-3.1	-5.8	/
CNC(=O)c1cnc(/C=C/c2cc(OC)c3c(c2)OCCO3)s1	2.6	/	-7.2
O=C1c2cccc3c([N+](=O)[O-])ccc(c23)C(=O)N1c1ccc([N+](=O)[O-])cc1	-7.2	-6.8	-0.1
CCCNC(=O)NCC(=O)N(C)Cc1ccc(Br)cc1	-5.0	/	0.5
CCOc1cc(C=C(C#N)C(=O)OC(C)C)cc(Cl)c1O	-7.4	/	13.7
CN(CC(=O)Nc1cccc(F)c1)CC(=O)Nc1nc(-c2cc(F)ccc2F)cs1	-6.4	-8.0	1.6
Cc1ccnc(SCc2cc(=O)c(OC(=O)Cc3ccc(Cl)cc3)co2)n1	-2.1	32.6	-12.6

Bioassay records (PubChem)
